Results filed as inconclusive are left out. Calls of active or inactive are those of the source. Calls come from the whole dose curve; as a rule, active = well fitted inhibition curve with a large enough effect; inconclusive = small, poorly fitted or top-dose-only effect; inactive = flat fitted curve, though single readings scatter.
Assays:
Experiment in all cases: qHTS profiling for inhibitors of Plasmodium falciparum proliferation (AID 504749); note: nearly all actives have a fitted effect of over 60% in size
Conditions in all cases: P. falciparum in erythrocytes, SYBR Green DNA, 72 h; series mostly up to 28.7 µM
[1] = system: ATS95
Method in brief: (§1)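 Quantitative HTS: compounds pinned into medium, infected erythrocytes added (0.3% parasitemia, 2.5% hematocrit), 72 h culture at 37 C under 5% CO2. Saponin/Triton lysis with SYBR Green I, overnight RT, then fluorescence read.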

[2] = system: C2A
Method in brief: as §1

[3] = system: CP185
Method in brief: as §1

[4] = system: CP192
Method in brief: as §1

[5] = system: CP194
Method in brief: as §1

[6] = system: CP201
Method in brief: as §1

[7] = system: CP237
Method in brief: as §1

[8] = system: CP250
Method in brief: as §1

[9] = system: CP256
Method in brief: as §1

[10] = system: CP262
Method in brief: as §1

[11] = system: CP265
Method in brief: as §1

[12] = system: CP268
Method in brief: as §1

[13] = system: CP305
Method in brief: as §1

[14] = system: CP325
Method in brief: as §1

[15] = system: CP329
Method in brief: as §1

[16] = system: CP335
Method in brief: as §1

[17] = system: DIV30
Method in brief: as §1

[18] = system: P94_40
Method in brief: as §1

[19] = system: PC26
Method in brief: as §1

[20] = system: SC27B
Method in brief: as §1

Measured: Potency

C[N+](C)(C)CC(=O)[O-]
inactive: all assays above
